# A selection: hits, their analogues and other compounds. The true share with any hit is near 13%.
# Cycloheximide cs – counter-screen for Shiga toxin inhibitors: cycloheximide protein synthesis inhibition. cell reporter, cycloheximide protein synthesis inhibition counterscreen. max response, %. actives 12% (n = 300,000). AID 2314; in the data active = max response mostly above about 13%, no sharp cut-off; inactive = mostly below about 14%; also: read at 38.3 µM for the half of the compounds with a filed dose; 0% is about no effect
# LASV entry inh – inhibitors of Lassa virus binding or cell entry. Lassa virus pseudotype entry inhibition, cell reporter. Potency, µM (doses to about 37.9 µM), for inactives: at the top dose activity change, negative = inhibition, hits mostly inhibitors. actives 1.2% (n = 300,000). AID 540256; calls by dose curve; tested in HEK293 cells; also: potency is read from the fitted curve at half-maximal effect; % is scaled to controls: 0 for no effect and ±100 for the full control effect; nearly all actives have a fitted effect of over 50% in size
# MARV entry inh – blocks Marburg virus binding to or entry into cells | Marburg virus pseudotyped entry inhibition, cell reporter | Potency, µM (top dose mostly 37.8 µM), without a hit: at the top dose activity change, negative = inhibition, most hits filed as inhibitors | actives 1.8% (n = 300,000); calls by dose curve; tested in HEK293 cells; also: potency is read from the fitted curve at half-maximal effect; % is scaled to controls: 0 for no effect and ±100 for the full control effect
# FMDV inh – foot and mouth disease virus antiviral activity; FMDV antiviral cell-based qHTS; Potency, µM (series often up to 57.9 µM), without a hit: at the top dose activity change, negative = inhibition, most hits filed as inhibitors; actives 1.2% (n = 410,000); AID 1159524; calls by dose curve; tested in HEK293T cells; also: read-out not given here; potency is read from the fitted curve at half-maximal effect; % is scaled to controls: 0 for no effect and ±100 for the full control effect; nearly all actives have a fitted effect of over 45% in size
# HCV inh – HCV inhibition; AID 651820; Huh7.5.1 HCVcc-Cre infection, luciferase reporter, 44 h; actives 3.4% (n = 340,000); Potency, µM (series often up to 41.8 µM), inactives show top-dose activity change, negative = inhibition, most hits filed as inhibitors; active = well fitted inhibition curve with a large enough effect; inconclusive = small, poorly fitted or top-dose-only effect, or another doubt; inactive = no such curve, though single readings can be large or run the other way; also: potency is read from the fitted curve at half-maximal effect; % is scaled to controls: 0 for no effect and ±100 for the full control effect
#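 1,000 cells/well; 4 h culture; + compound; + HCVcc-Cre (~0.5 moi); 44 h; luciferase substrate, RT 15 min; read 15 sec.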
# Shiga inhibitor – Shiga toxin inhibition | Vero cells, Shiga toxin protein synthesis inhibition reporter | inhibition, % at 38.7 µM | actives 9.2% (n = 290,000) | AID 2315; in the data active = inhibition mostly above about 28%, no sharp cut-off; inactive = mostly below about 43%; also: 0% is about no effect
# Numbers without * were called inactive; ? = inconclusive; · = not tested or not shown; [ ] = another dose, or the depositor's remark.
SMILES,Cycloheximide cs,LASV entry inh,MARV entry inh,FMDV inh,HCV inh,Shiga inhibitor
CCCOc1ccc(-c2nc(N3CCN(C)CC3)c3ccccc3n2)cc1,33*,·,·,20%,?,61*
COc1ccc(C)cc1NC(=O)C1CCN(S(=O)(=O)Cc2ccccc2)CC1,·,-7%[46.1 µM],1%[46.1 µM],-8%,·,·
COCC(C)n1c(SCC(=O)NC2CCCCC2)nc2ccccc2c1=O (stereo unspecified),·,·,·,-22%,·,·
CSc1ccc(C(=O)N2CCc3ccc(NC(=O)c4ccccn4)cc3C2)cc1,58*,?,?,-12%,?,107*
O=C(NCc1ccncc1)c1cc(-c2ccc(Cl)cc2)oc1C(F)(F)F,1,·,·,?,11µM*,-8
CN1CCSc2ccc(C(=O)NCc3cccc(Br)c3)cc21,11*,·,·,25%,-21%,21
COc1ccc(S(=O)(=O)N2CCCC(C(=O)O)C2)cc1Cl (stereo unspecified),-1,-1%,?,-20%,-1%,3
COc1cccc(NC(=O)CN(C)CC(=O)Nc2ccc3c(c2)OCO3)c1,·,-2%[46.1 µM],3%[46.1 µM],-8%,-8%,·
O=C(/C=C\Nc1ccccn1)c1ccc(Cl)cc1,33*,?,6.5µM*,·,-11%,75*
CCOC(=O)C1CCN(c2cc3c(cc2NC(=O)c2ccccc2Cl)n(C)c(=O)n3C)CC1,-1,2.5µM*,?,-29%,?,-7
N#CCCN(C(=O)COC(=O)CCc1ccccc1)c1ccccc1,-5,-13%,0%[46.1 µM],29%,6%,-3
CCOC(=O)c1cc(-c2ccc(C)cc2)n(CCC(=O)Nc2cc(Cl)ccc2C)c1C,·,·,?,-1%,·,·
Nc1nc(SCc2ccc3c(c2)OCCO3)n[nH]1,21,?,14%[46.1 µM],52%,4%,71*
O=C(/C=C/c1ccc(Br)cc1)c1ccco1,29*,?,?,?,4%,64*
CCCC(=O)Nc1cc(-c2cn3cccnc3n2)ccc1OC,1,-20%,1%,6%,-1%,-11
CCCCn1c(N)c(N(CCOC)C(=O)c2ccc(Cl)c(S(=O)(=O)N3CCCC3)c2)c(=O)[nH]c1=O,-2,5%,1%,-6%,-5%,-4
COCC(=O)N1CCC(Oc2ccc(C(=O)NC3Cc4ccccc4C3)cc2)CC1,27*,8%,0%,?,-14%,55*
Cn1c(NC(=O)C[n+]2cc(-c3ccc(F)cc3)n3c2CCC3)cc(=O)n(C)c1=O,-3,-8%,-5%,-15%,12%,19
CCOC(=O)Cc1nnc(NC(=O)c2ccco2)s1,0,2%,2%,7%,28%,-9
Cc1nn(Cc2ccccc2)c(C)c1NC(=O)CSc1nc2sc3c(c2c(=O)n1C)CCC3,·,6%,6%,?,22µM*,·
Cc1c(Cl)cccc1NC(=O)CN(CCc1ccccc1)S(=O)(=O)c1ccccc1,·,-2%[46.1 µM],·,3%,·,·
COc1ccc(CS(=O)(=O)/C(Cl)=C(/Cl)C(=O)Nc2ccc(OC)nc2)cc1,13,6.3µM*,2.8µM*,11µM*,4µM*,3
O=C(CC1C(=O)NCCN1Cc1ccccn1)NCCc1ccccc1F (stereo unspecified),15,19%,14%,26%,16%,36*
O=C(O)C1CCCN1C(=O)C12CC3CC(CC(C3)C1)C2 (stereo unspecified),-3,24%[46.1 µM],2%[46.1 µM],-4%,15%,·
Cc1ccc(C(=O)NC2CC3CCCC(C2)N3Cc2ccccc2)cc1 (stereo unspecified),-2,-2%,-16%,-16%,9%,15
SMILES,Cycloheximide cs,LASV entry inh,MARV entry inh,FMDV inh,HCV inh,Shiga inhibitor
COc1ccc(OC)c(NC(=O)c2cc(S(=O)(=O)N3CCCCC3)c[nH]2)c1,-1,·,·,-27%,?,-3
O=C(NCCCO)c1cc2c([nH]c3ccccc32)c(-c2ccccc2)n1,-2,0%[46.1 µM],?,-29%,10µM*,-10
Cc1ccc(OCC(=O)Nc2ccc(S(=O)(=O)Nc3cc(C)nc(C)n3)cc2)cc1,-4,·,·,63%,10%,-7
CCOc1ccc(C(=O)Nc2nnn(CC)n2)cc1,36*,?,8%,9%,16%,75*
O=C(NN1C(=O)CSC1=S)C(=O)NN1C(=O)CSC1=S,-2,-9%,28%[46.1 µM],5%,32%,20
CCOC(=O)c1sc(NC(=O)CCSC)nc1C,12,?,13%,30%,-8%,31
CC(=O)Nc1cccc(Nc2nc(-c3ccccc3)nc3ccccc23)c1,-2,1%[46.1 µM],?,?,6.3µM*,4
Cc1cc(SCC(=O)Nc2cccc(S(=O)(=O)N3CCOCC3)c2)nc2ccccc12,-2,·,·,-10%,13µM*,-19
CCOC(=O)C1=C(C)N(c2ccccc2)C(=O)/C1=C\c1ccc(O)c(OC)c1,4,·,·,?,-12%,-17

# High-throughput results (PubChem)
